Data: PubChem BioAssay (Tox21)
Records with an inconclusive call do not appear. Calls of active or inactive are those of the source. Calls come from the whole dose curve.

Experiment: qHTS assay to identify small molecule agonists of the endoplasmic reticulum stress response signaling pathway - cell viability counter screen (AID 1159517); note: nearly all actives have a fitted effect of over 50% in size
Details: ESRE-bla HeLa viability, CellTiter-Glo luminescence, 5 h; series mostly up to 61 µM
Text: U.S. Tox21 Program National Center for Advancing Translational Sciences [NCATS] NIH Chemical Genomics Center [NCGC] U.S. Environmental Protection Agency [EPA] National Institutes of Environmental Health Sciences [NIEHS] National Toxicology Program [NTP] U.S. Food and Drug Administration [FDA] Tox21 Assay Overview: Endoplasmic Reticulum (ER) plays an important role in cellular signaling, protein folding/maturation, stress response, lipid biosynthesis, calcium storage and release etc. Under stress conditions, proteins in ER misfold or unfold, and leading to the expression of ER stress responsive genes. ER stress has been associated with a variety of pathophysiological conditions such as cancer, inflammation, neurodegenerative diseases, diabetes, ischemic heart disease etc. To identify the compounds that induce ER stress response, an ER stress reporter cell line, CellSensor ESRE-bla HeLa (Life Technologies, Carlsbad, CA) containing a beta-lactamase reporter gene under control of the Endoplasmic reticulum Stress Response Element (ESRE) was used to screen Tox21 10K compound library. The cytotoxicity of the Tox21 compound library against the ESRE-bla HeLa cell line was tested in parallel by measuring cell viability using the CellTiter-Glo assay in the same wells.
Tox21 Assay Protocol Summary: ESRE-bla HeLa cells were dispensed at 1,500 cells/6 uL of assay medium per well into black wall/clear-bottom 1536-well plates using a Multidrop Combi (ThermoFisher Scientific, Waltham, MA) dispenser. After the assay plates were incubated at 37 C and 5% CO2 for an overnight, 23 nL of compounds dissolved in DMSO, positive controls or DMSO only was transferred to the assay plate by a Pintool station (Kalypsys, San Diego, CA). The assay plates were incubated at 37 C and 5% CO2 for 5 hr. One uL of LiveBLAzer B/G FRET substrate (Life Technologies) was added using a FRD (Flying Reagent Dispenser, Aurora Discovery, San Diego, CA) and the plates were incubated at room temperature for 2 hr. Fluorescence intensity (405 nm excitation, 460 nm and 530 nm emissions) was measured using an Envision plate reader (PerkinElmer, Shelton, CT). For cytotoxicity, 4 ul/well of CellTiter-Glo reagent was added into the assay plates using an FRD. After 30 min incubation at room temperature, the luminescence intensity was measured using a ViewLux plate reader (PerkinElmer).
In the case of `CCCCCCCCCCCCCCCCCBr`, the outcome is reported as “inactive”. In the case of `Oc1ccc2c(c1)OCO2`, the outcome is reported as “inactive”. With `OC(CCN1CCCCC1)(c1ccccc1)C1CCCCC1` (stereo not given) the outcome was “inactive”. In the case of `CN1CCC[C@@H]1c1cccnc1`, the outcome is reported as “inactive”. For `N[C@H]1C(O)O[C@H](CO)[C@H](O)[C@@H]1O` (stereo not given in full), the outcome was “inactive”. For `NC(N)=N/N=C/c1c(Cl)cccc1Cl`, the outcome was “inactive”. For `CC(C)c1ccc2c(C(C)C)cc(C(C)C)c(S(=O)(=O)O)c2c1`, the outcome was “inactive”. With `Cc1ccccn1` the outcome was “inactive”. In the case of `O=C(O)/C=C/c1cnc[nH]1`, the outcome is reported as “inactive”. For `C[C@@H](C1=C(CCN(C)C)Cc2ccccc21)c1ccccn1`, the outcome was “inactive”. With `CNS(=O)(=O)Cc1ccc2[nH]cc(CCN(C)C)c2c1` the outcome was “inactive”. For `O=C(O)Cc1sc(-c2ccccc2)nc1-c1ccc(Cl)cc1`, the outcome was “inactive”. For `COCCOCCOCCOCCOC`, the outcome was “inactive”. With `Cc1ccc(C(C)c2ccc(C)c(C)c2)cc1C` the outcome was “inactive”. With `CC(=O)N(CC(=O)N(C)C)c1ccccc1` the outcome was “inactive”. In the case of `NCCCOCCOCCOCCCN`, the outcome is reported as “inactive”. For `CCCCCc1ccc(N)cc1`, the outcome was “inactive”. In the case of `Cc1cc(O)ccc1N`, the outcome is reported as “inactive”. For `CN(C)CCCOc1nn(Cc2ccccc2)c2ccccc12`, the outcome was “inactive”. In the case of `CCCc1ccccc1`, the outcome is reported as “inactive”. For `Cn1sccc1=O`, the outcome was “inactive”. With `Nc1ccc(C(=O)N2CC3CC(CN(Cc4ccccc4)C3)C2)cc1` the outcome was “inactive”. For `CC(C)NCC(O)COc1ccc(CC(N)=O)cc1` (stereo not given), the outcome was “inactive”. With `Nc1cnn([C@@H]2O[C@H](CO)[C@@H](O)[C@H]2O)c(=O)n1` the outcome was “inactive”. In the case of `CC(C)(C)c1ccc(OCC2CO2)cc1` (stereo not given), the outcome is reported as “inactive”. With `CCCOc1ccc2nc(NC(=O)OC)[nH]c2c1` the outcome was “inactive”. With `O=C1[C@H](CC[C@H](O)c2ccc(F)cc2)[C@@H](c2ccc(O)cc2)N1c1ccc(F)cc1` the outcome was “inactive”. With `O=C(Cl)c1c(Cl)cccc1Cl` the outcome was “inactive”. With `CCCCCCOC(=O)CCC` the outcome was “inactive”. In the case of `Cc1ncsc1CCO`, the outcome is reported as “inactive”. With `CC(C)CCCC(C)CCO` (stereo not given) the outcome was “inactive”. For `CC/C(=C\C(=N/O)C(N)=O)C(C)[N+](=O)[O-]` (stereo not given), the outcome was “inactive”. In the case of `CCCCCCCCCC=O`, the outcome is reported as “inactive”. With `CCCCCOC(=O)c1ccc(O)cc1` the outcome was “inactive”. In the case of `COc1ccc([C@@H]2Sc3ccccc3N(CCN(C)C)C(=O)[C@@H]2OC(C)=O)cc1`, the outcome is reported as “inactive”. In the case of `C=CC(=O)OCC(C)OCC(C)OCC(C)OC(=O)C=C` (stereo not given), the outcome is reported as “inactive”. With `CN(C)CC/C=C1\c2ccccc2COc2ccccc21` the outcome was “inactive”. In the case of `O=C(Nc1ccccc1)OCC(CN1CCCCC1)OC(=O)Nc1ccccc1` (stereo not given), the outcome is reported as “inactive”. With `O=C(O)Cc1cc(I)c(Oc2ccc(O)c(I)c2)c(I)c1` the outcome was “inactive”. In the case of `CCOc1nc2cccc(C(=O)O)c2n1Cc1ccc(-c2ccccc2-c2nn[nH]n2)cc1`, the outcome is reported as “inactive”.
